± gives the standard deviation of the averaged measurements. In all, about 25,000 sequences were measured (“ln(normalized median fluorescence intensity)”: median about 8.9, highest 2% from about 10 on). Many of the other results were omitted from the sample, so the highest values are more common in it than they were.
system: PfAP2-LT AP2 domain (GST-tagged); assay: gcPBM binding intensity (ln(normalized median fluorescence intensity)); higher = stronger DNA binding
Procedure, shortened: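 Each value is the highest Masliner-normalised natural-log median intensity across replicate spots of either orientation of a probe. The probes were primer-extended double-stranded 36-bp intergenic genomic sequences on an Agilent 4 × 180k array, alongside negative controls, exposed for 1 h to GST-tagged P. falciparum DNA-binding domains expressed in E. coli. Bound protein was picked up with Alexa488 anti-GST antibody and scanned at 488 nm.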

Row | Sequence | gcPBM binding intensity (ln)
1 | CATAAAAATGAACATACACACATATATATATATATA [CACACA_site2498] | 9.8 ± 0.17
2 | AATGAAAAGGAACATACACACCCCATATAAATATAT [CACACA_site7588] | 9.62 ± 0.13
3 | AAATATATATATATATATATATATGTGTGTGTATAT [GTGCAC_negctrl_site1] | 9.79 ± 0.45
4 | CAAATGTAGAAAATGTGTACATAAAAAAAAAAAAAA [XGTACX_site8276] | 8.87 ± 0.47
5 | AAAAAAAAAAGACACACACACAAATACAAATACATA [CACACA_site6334] | 10 ± 0.28
6 | CAAATACAGAAACACACACACATATACATATATATA [CACACA_site3498] | 9.77 ± 0.19
7 | AAAAAAAAAAAACACACACACACACCCATATATAAA [CACACA_site1170] | 9.995 ± 0.064
8 | CATAAATTAAAACACACACACACAAAAAAAAAAAAA [CACACA_site2262] | 9.84 ± 0.33
9 | ACACATACATATACATACACATTGTTTTCATGCATC [XGTACX_negctrl_site126] | 9.2 ± 0.39
10 | AGCACACGCAGACACACACACACACGCACACGCACA [CACACA_site6306] | 10.3 ± 0.23
11 | TGCATATACTCAAGCACACATATATATATATATATA [CACACA_site4733] | 9.76 ± 0.13
12 | AAAAAAAAAAGACACACACACATAGACCTCCAATAG [CACACA_site7646] | 9.79 ± 0.25
13 | TTTTTATCTTTGCTGTGTACATAAATAAAAATAACT [XGTACX_site7625] | 8.47 ± 0.42
14 | ATAATACGAATTTGTAGTACATTTATAATAACATGA [XGTACX_site2614] | 8.65 ± 0.38
15 | AGTATATAAAATACTGTATCGATGGGGGAGGGCGCA [CACACA_negctrl_site1612] | 10 ± 0.44
16 | TATAAATAAAAACACACACACATATATATATATATA [CACACA_site2319] | 9.88 ± 0.12
17 | AAAAAAAAAAAACACACACACACACTAATACATACA [CACACA_site8135] | 10.1 ± 0.12
18 | TTTTTAATCATAATATGTACATATAAAAATGGTTTG [XGTACX_site3996] | 8.54 ± 0.41
19 | TTTAAAAAAAGCAGTACATGCAAAATAATAACAAGC [TGCATGCA_site392] | 9.2 ± 0.48
20 | TCATAGTATGGACACACACACACACCCATATATATA [CACACA_site5033] | 10 ± 0.25

Row | Sequence | gcPBM binding intensity (ln)
21 | ATTCAAATATTAAAAAGTACAAAAAAAAAACAAAAA [XGTACX_site1174] | 8.63 ± 0.5
22 | TATATTATTAATTAGGGTACAAAAAAAAAATTTTTT [XGTACX_site7762] | 8.3 ± 0.48
23 | GATCTACATGAAAGGACACACAAATATATATATATA [CACACA_site84] | 9.62 ± 0.35
24 | AAAATACATGGACACACACACACACCGATATATATA [CACACA_site5885] | 10.4 ± 0.21
25 | AAAAATATGCTTCCATGTACTTAAAAAAAAAATTTA [XGTACX_site3617] | 8.34 ± 0.47
26 | ATTTAATAAAAAAAAAAAATATTGTAGAATATGATG [GTGCAC_negctrl_site195] | 8.27 ± 0.52
27 | TACAGATACAGATACACACACACACCGAAATAAATA [CACACA_site4865] | 10.2 ± 0.43
28 | TTTGAATACTGAATGGTGCAAATTGTTCTCCCCATG | 8.67 ± 0.57
29 | AAAAAAAACACGCGCACACACACACCCACCCACCGA [CACACA_site2206] | 10.32 ± 0.078
30 | ACAAGAATACACCACGCACACACACTAGAGAAAAAA [CACACA_site9276] | 10.1 ± 0.54
31 | TTAAAAAATCACAACACACACACACCCAAAAAAAAA [CACACA_site1445] | 9.77 ± 0.26
32 | ATAATTGTTTCTTTCTCCTTTTTATTTCATTTTAAA [CACACA_negctrl_site964] | 8.68 ± 0.41
33 | TACAAATATGGACACACACACATATTTATATTTATA [CACACA_site6420] | 9.73 ± 0.4
34 | TAATATGCATAAAATTGTACAAACTTACATATAATA [XGTACX_site2752] | 8.92 ± 0.45
35 | ATAAGTGTATAAAAATGTACGTGTATAAAAATATGT [XGTACX_site8235] | 9.06 ± 0.43
36 | TTTATTTATTAATACACACACACACCCAGACAAAAT [CACACA_site4292] | 10 ± 0.099
37 | TATATATATATATATGCATGTACATATATTTGTTAT [TGCATGCA_site379] | 9.99 ± 0.4
38 | ATAAAACCAACATAGAGTACAGATCGACTATGTTTC [XGTACX_site4329] | 9.05 ± 0.47
39 | TATAACATAAAACACACACACATACATACACAAAAA [CACACA_site1804] | 10.1 ± 0.15
40 | TTATTATTAAGACACACACACAAAAAAAAAAAAAAA [CACACA_site6805] | 9.26 ± 0.46

Row | Sequence | gcPBM binding intensity (ln)
41 | GTGTATTTATGTTATACACACAAAAATATTTTGTAT [CACACA_site4305] | 9.01 ± 0.33
42 | AAAATTATATGTAATTGTACGGAATTATATACGCAA [XGTACX_site2048] | 8.72 ± 0.41
43 | ACACATAAATGTATATATATATAAATATATGTATGT [CACACA_negctrl_site1532] | 9.12 ± 0.33
44 | AGAATAAAAAGGAACACACACACACGCATATAAATA [CACACA_site7659] | 10.1 ± 0.39
45 | ATAAATACAGATAACACACACATATATATATATATA [CACACA_site5431] | 10.225 ± 0.0071
46 | ATAAAGATAATATATGCACACATATAAATATATAAA [CACACA_site9153] | 9.09 ± 0.43
47 | ACATATTATATATGTGTGCACATATATATATATTTA [GTGCAC_site9591] | 9.7 ± 0.33
48 | TATTAATTTATATCAACACACAAAATCAATATACTT [CACACA_site1757] | 8.7 ± 0.42
49 | CTGTTTTTGTTTTAAAGTACATTGTTCAATATACAT [XGTACX_site5288] | 8.82 ± 0.43
50 | AAAAAAAAAAAACACACACACATAGACCTCCAATAG [CACACA_site3562] | 9.77 ± 0.25
51 | TGTTTGAATATAATCACACATTTATATAAAAAGTTA [CACACA_site5237] | 8.39 ± 0.32
52 | GGCTAAAAGTTGCACACACACAAAAAAAAAAAAAAA [CACACA_site7531] | 9.37 ± 0.51
53 | ATTTTTTTTAAACGAAGTACAATTTGTGCATTGGAA [XGTACX_site8109] | 8.45 ± 0.39
54 | AAACAAAATGGTAACACACACATATATAAATATGTA [CACACA_site6994] | 9.38 ± 0.47
55 | ATAATAAATGATAGCACACATATGTACATAAATACA [CACACA_site4634] | 9.24 ± 0.31
56 | AAAAAGAAAAAAAAATGTACATAAAGTCTAATGATA [XGTACX_site4781] | 8.78 ± 0.49
57 | TTTGTTTTTAATTTCGCACACACCTTGTGGAAAAAA [CACACA_site577] | 8.98 ± 0.3
58 | TCTTTTTTTTTTTATTGTACAAGAAAAGGAAAAAAT [XGTACX_site3717] | 8.05 ± 0.31
59 | ATGCAAACTAAAAGACGTACAGAAAAGTATCATACT [XGTACX_site8766] | 9.02 ± 0.42
